Assay results from the supplement of paper PMC7695840.
Where a name gives a salt, the structure may show the parent alone.

System: Staphylococcus aureus MW2 (mecA+)
Experiment: normalized DsRed fluorescence (growth of mecA+ strain) (fraction of control range); higher = more growth of mecA+ strain
Settings: compound concentration: 150 uM; cefoxitin: subinhibitory; fluorescent label: DsRed
Procedure, shortened: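 Pre-induced S. aureus MW2 mecA+ (DsRed) and ΔmecA (GFP) cells were mixed 1:1 in LB with a daily-set subinhibitory cefoxitin dose. They were dispensed at 5 µL/well onto 150 μM compound (1.5% DMSO) in 1536-well plates, single replicate. Growth was 20 h at 37 °C, 90% humidity, unshaken, and DsRed (540/590) and GFP (485/520) were then read. Each channel was scaled per plate between the medians of the single-strain controls. Plates with high No Treatment ratios and rows with DsRed/GFP >10 were excluded.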

For `COc1cc(Nc2ncc(F)c(Nc3ccc4c(n3)N(COP(=O)(O)O)C(=O)C(C)(C)O4)n2)cc(OC)c1OC` [R788 (Fostamatinib)], which “normalized DsRed fluorescence” value is on record?
The value was 0.475.

`COc1ccc(-c2cc(=O)c3c(O)cc(O[C@@H]4O[C@H](CO[C@@H]5O[C@@H](C)[C@H](O)[C@@H](O)[C@H]5O)[C@@H](O)[C@H](O)[C@H]4O)cc3o2)cc1O` [Diosmin] was tested. Which “normalized DsRed fluorescence” value did it give?
Its value is 1.27.

How did the “normalized DsRed fluorescence” value turn out when `C[C@H](NCc1ccc(OCc2cccc(F)c2)cc1)C(N)=O` was run?
Its value is 0.675.

How did the “normalized DsRed fluorescence” value turn out when `CCCN(CCC)C(=O)C(CCC(=O)O)NC(=O)c1ccccc1` (stereo not given) was run?
Its value is 0.55.

`OCC(S)CS` (stereo not given) was tested. Which “normalized DsRed fluorescence” value did it give?
Its value is 0.549.

`C[N+](C)(C)C[C@H](O)CC(=O)[O-]` [L-carnitine (Levocarnitine)] was tested. Which “normalized DsRed fluorescence” value did it give?
The value was 0.836.

Which “normalized DsRed fluorescence” value does the source give for `NCCCC[C@H](N[C@@H](CCc1ccccc1)C(=O)O)C(=O)N1CCC[C@H]1C(=O)O` here?
The value was 0.642.

With `CN1C(C(=O)Nc2ccccn2)=C(O)c2sccc2S1(=O)=O` as the compound, how does the “normalized DsRed fluorescence” value read?
Its value is 0.778.

Which “normalized DsRed fluorescence” value does the source give for `CN1CCc2cccc3c2[C@H]1Cc1ccc(O)c(O)c1-3` here?
Its value is 0.543.

For `CCCCCC(=O)O[C@]1(C(C)=O)CC[C@H]2[C@@H]3CCC4=CC(=O)CC[C@]4(C)[C@H]3CC[C@@]21C`, which “normalized DsRed fluorescence” value is on record?
Its value is 0.39.

How did the “normalized DsRed fluorescence” value turn out when `C[C@]12CC[C@@H]3c4ccc(O)cc4CC[C@H]3[C@@H]1C[C@@H](O)[C@@H]2O` was run?
Its value is 0.459.

With `N#C[C@@H]1C[C@@H]2C[C@@H]2N1C(=O)[C@@H](N)C12CC3CC(CC(O)(C3)C1)C2` as the compound, how does the “normalized DsRed fluorescence” value read?
The value was 0.518.

How did the “normalized DsRed fluorescence” value turn out when `CCC[C@H](NC(=O)[C@@H]1[C@H]2CCC[C@H]2CN1C(=O)[C@@H](NC(=O)[C@@H](NC(=O)c1cnccn1)C1CCCCC1)C(C)(C)C)C(=O)C(=O)NC1CC1` [Telaprevir (VX-950)] was run?
The value was 1.39.

For `CNC(=C[N+](=O)[O-])NCCSCc1ccc(CN(C)C)o1`, which “normalized DsRed fluorescence” value is on record?
The value was 0.742.

Which “normalized DsRed fluorescence” value does the source give for `COc1cc(OC)c(C(=O)CCCN2CCCC2)c(OC)c1` [Buflomedil HCl] here?
The value was 0.499.

For `COC(=O)C1=C(C)NC(C)=C(C(=O)OC(C)C)C1c1cccc2nonc12` (stereo not given), which “normalized DsRed fluorescence” value is on record?
The value was 1.51.

With `C=CC[N+]1([C@H]2C[C@H]3[C@@H]4CC[C@H]5C[C@H](O)[C@@H](N6CCOCC6)C[C@]5(C)[C@H]4CC[C@]3(C)[C@H]2OC(C)=O)CCCC1` as the compound, how does the “normalized DsRed fluorescence” value read?
The value was 0.667.

`COc1cc2/c(=N/c3ccc(Br)cc3F)nc[nH]c2cc1OCC1CCN(C)CC1` [Vandetanib (Zactima)] was tested. Which “normalized DsRed fluorescence” value did it give?
The value was 1.19.

Which “normalized DsRed fluorescence” value does the source give for `NCC(=O)CCC(=O)O` here?
The value was 1.12.

For `CCCCOc1ccc(CC(=O)NO)cc1` [Bufexamac], which “normalized DsRed fluorescence” value is on record?
Its value is 0.828.

For `S=P(N1CC1)(N1CC1)N1CC1`, which “normalized DsRed fluorescence” value is on record?
The value was 0.86.

`COc1cc2nccc(Oc3ccc(NC(=O)Nc4cc(C)on4)c(Cl)c3)c2cc1OC` [Tivozanib (AV-951)] was tested. Which “normalized DsRed fluorescence” value did it give?
The value was 1.09.

For `COC(=O)Nc1nc2cc(C(=O)c3ccccc3)ccc2[nH]1`, which “normalized DsRed fluorescence” value is on record?
Its value is 1.25.

`CCN(CC)CC(=O)Nc1c(C)cccc1C` was tested. Which “normalized DsRed fluorescence” value did it give?
The value was 0.76.

`COCCCOc1cc(C[C@@H](C[C@H](N)[C@@H](O)C[C@H](C(=O)NCC(C)(C)C(N)=O)C(C)C)C(C)C)ccc1OC` was tested. Which “normalized DsRed fluorescence” value did it give?
The value was 0.717.

Which “normalized DsRed fluorescence” value does the source give for `NC[C@@H]1O[C@H](O[C@H]2[C@@H](O)[C@H](O[C@@H]3[C@@H](O)[C@H](N)C[C@H](N)[C@H]3O[C@H]3O[C@H](CO)[C@@H](O)[C@H](O)[C@H]3N)O[C@@H]2CO)[C@H](N)[C@@H](O)[C@@H]1O` here?
The value was 0.794.

`C[C@@H]1O[C@@H](OC[C@H]2O[C@@H](Oc3c(-c4ccc(O)c(O)c4)oc4cc(O)cc(O)c4c3=O)[C@H](O)[C@@H](O)[C@@H]2O)[C@H](O)[C@H](O)[C@H]1O` [Rutin (Rutoside)] was tested. Which “normalized DsRed fluorescence” value did it give?
Its value is 0.725.

For `Cc1ccc(Nc2c(F)cccc2Cl)c(CC(=O)O)c1`, which “normalized DsRed fluorescence” value is on record?
Its value is 0.183.

Which “normalized DsRed fluorescence” value does the source give for `CN1CCCN=C1/C=C/c1cccc(O)c1` here?
The value was 0.787.

Which “normalized DsRed fluorescence” value does the source give for `CN(C)CCCOc1nn(Cc2ccccc2)c2ccccc12` here?
The value was 1.11.

For `CN[C@@H]1[C@H](O[C@H]2[C@H](O[C@H]3[C@H](O)[C@@H](O)[C@H](N=C(N)N)[C@@H](O)[C@@H]3N=C(N)N)O[C@@H](C)[C@]2(O)C=O)O[C@@H](CO)[C@H](O)[C@H]1O`, which “normalized DsRed fluorescence” value is on record?
Its value is 0.69.

How did the “normalized DsRed fluorescence” value turn out when `Oc1ccc(OCc2ccccc2)cc1` was run?
The value was 0.522.

`CN1C(=O)OC(C)(C)C1=O` was tested. Which “normalized DsRed fluorescence” value did it give?
Its value is 1.31.

Which “normalized DsRed fluorescence” value does the source give for `Oc1ccc(O)cc1` here?
Its value is 0.882.

How did the “normalized DsRed fluorescence” value turn out when `O=C1c2ccccc2C(=O)C1c1ccccc1` [Phenindione (Rectadione)] was run?
Its value is 0.634.

For `CC1(C)S[C@@H]2[C@H](NC(=O)COc3ccccc3)C(=O)N2[C@H]1C(=O)O`, which “normalized DsRed fluorescence” value is on record?
The value was 0.0783.

How did the “normalized DsRed fluorescence” value turn out when `CCOC(=O)n1ccn(C)c1=S` [Carbimazole] was run?
Its value is 0.813.

Which “normalized DsRed fluorescence” value does the source give for `OCCN1CCN(CCCN2c3ccccc3Sc3ccc(C(F)(F)F)cc32)CC1` here?
The value was 1.68.

How did the “normalized DsRed fluorescence” value turn out when `C[C@@H]1[C@H](O)[C@@H](C)/C=C/C=C/C=C/C=C/C=C/C=C/C=C/[C@H](O[C@@H]2O[C@H](C)[C@@H](O)[C@H](N)[C@@H]2O)C[C@@H]2O[C@](O)(C[C@@H](O)C[C@@H](O)[C@H](O)CC[C@@H](O)C[C@@H](O)CC(=O)O[C@H]1C)C[C@H](O)[C@H]2C(=O)O` was run?
The value was 0.735.

How did the “normalized DsRed fluorescence” value turn out when `C=CC(N)CCC(=O)O` (stereo not given) was run?
Its value is 0.716.
